# Compounds with a hit are over-represented: about 2.4% of the library has one in this group of screens.
# D2 antagonist: antagonists of human D2 dopamine receptor; P14416; inhibition, % at 10 µM; hit rate 2% among 340,000; HEK293 TREx D2 cells, calcium flux, dopamine EC80; in the data active = inhibition above about 30%; inactive = below that, where a call was filed; note: 0% is about no effect
# Target sequence (P14416 whole entry, looked up): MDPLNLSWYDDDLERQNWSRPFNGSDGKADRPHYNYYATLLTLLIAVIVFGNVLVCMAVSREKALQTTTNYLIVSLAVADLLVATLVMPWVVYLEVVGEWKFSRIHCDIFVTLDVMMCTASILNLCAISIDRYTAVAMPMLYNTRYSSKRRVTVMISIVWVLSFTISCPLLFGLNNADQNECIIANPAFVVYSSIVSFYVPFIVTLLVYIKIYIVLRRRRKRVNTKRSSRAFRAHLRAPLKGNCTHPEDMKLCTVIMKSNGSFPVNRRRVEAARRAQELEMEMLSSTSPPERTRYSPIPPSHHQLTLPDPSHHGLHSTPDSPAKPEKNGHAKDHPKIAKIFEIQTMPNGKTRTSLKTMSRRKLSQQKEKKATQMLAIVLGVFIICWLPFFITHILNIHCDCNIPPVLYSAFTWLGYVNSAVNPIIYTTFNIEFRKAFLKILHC
#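 Read-out: kinetic calcium fluorescence (1 cycle/s) in inducible HEK293 T-REx D2 cells after an EC80 dopamine addition that followed 180 s compound preincubation. Loss of the dopamine response indicates antagonism.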
# D2 ag-1: human D2 receptor agonism in beta-arrestin assay | activation, % (no concentration beside the values) | P14416 | DiscoveRx PathHunter D2 beta-arrestin, luminescence, 90 min; 100% = 57 uM dopamine signal | AID 624465 | hit rate 0.084% among 360,000; in the data active = activation above about 40%
#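 DiscoveRx PathHunter D2 beta-arrestin cells (2,100/well) attached overnight, then compound-stimulated 90 min at 37 C in HBSS/10 mM HEPES/0.1% Tween-20 buffer; beta-galactosidase complementation read by luminescence after 1 h at ambient temperature. Dopamine 57 uM final (EC100) as control.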
# D2 PAM-1: potentiates the human D2 dopamine receptor allosterically; P14416; DiscoveRx D2 beta-arrestin cells, luminescence, 90 min; 100% = 57 uM dopamine signal; potentiation, % (concentration not given with the values); hit rate 0.23% among 360,000; in the data active = potentiation above about 50%
#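 PathHunter D2 cells, attached overnight at 37 deg C, received compound in DMSO plus dopamine at EC20 (50 nM final) for 90 min at 37 deg C. Beta-arrestin recruitment was read as luminescence after 1 h with detection reagent at ambient temperature.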
# D2 ag-2: activates the human D2 dopamine receptor. HEK293 T-REx D2 cells, calcium flux agonist mode. activation, % at 2 µM. hit rate 0.53% among 340,000. AID 485358;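 active = activation over 3 SD above normal in the single-dose calcium agonist read, cut at about 30% in these data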; note: 0% is about no effect
#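 Agonism scored from kinetic calcium signal (1 read/sec, 180 s) following compound pin transfer, after a 10 s baseline. Cells: HEK293 Trex line expressing inducible D2 receptor coupled to calcium, dye-loaded after overnight culture at 30 C.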
# D2 PAM-2: positive allosteric modulators of human D2 dopamine receptor; P14416; HEK293 T-REx D2, calcium flux, EC20 dopamine potentiation; potentiation, % at 10 µM; hit rate 0.34% among 340,000; AID 485347;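 active = potentiation over 3 SD above the plate norm, cut at about 30% in these data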; note: 0% is about no effect
#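 Primary screen. Calcium kinetics in induced HEK293 T-REx D2 cells: compound pre-addition 180 s, EC20 dopamine, 180 s more.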
# Numbers without * were called inactive; / = no result shown; ! = a repeat was not active.
SMILES,D2 antagonist,D2 ag-1,D2 PAM-1,D2 ag-2,D2 PAM-2
O=C(Nc1cccc(C(F)(F)F)c1)c1ccc2c(c1)nnn2C1CCCC1,/,/,/,0,0
COc1ccc(CCNC(=O)CCCn2c(=O)c3ccccc3n(CC(=O)Nc3cccc(C)c3)c2=O)cc1OC,/,/,/,0,1
Cc1ccc(CNCCCSc2nc(C)cc(C)n2)cc1,63*,-4,-3,0,-14
Cc1nnc2c(N3CCN(c4ccccc4F)CC3)nc3ccc(C(=O)c4ccccc4)cc3n12,/,/,/,1,2
COCCSc1ccccc1C(=O)NCCCn1ccnc1,39*,-1,-8,0,4
O=[N+]([O-])c1ccc(Cl)c(S(=O)(=O)N2CCCCCC2)c1,-5,0,70*,0,10
c1ccc2oc(-c3csc(N4CCOCC4)n3)cc2c1,-7,-1,-1,0,31*
CCOC(=O)c1cc(-c2ccccc2)n[nH]1,-15,-1,2,-1,-1
Cc1cc(C)n(S(=O)(=O)c2cc(C(=O)O)c(Cl)cc2Cl)n1,-17,0,-5,1,/
Cc1ccccc1NC(=O)C1CCN(S(=O)(=O)c2cccc3nonc23)CC1,5,-4,0,-2,44*!
CN1CCN(CCC(=O)N2c3ccccc3Sc3ccc(C(F)(F)F)cc32)CC1,-17,-1,-25,0,-18
COCC1CCN(Cc2cn(-c3ccccc3F)nc2-c2cc(C)sc2C)CC1,73*,-7,-10,-1,-17
CCOc1ccc2nc(NC(=O)Nc3ccccc3)sc2c1,32*,-1,12,1,-2
COc1cc(C(=O)Nc2ccc(Cl)c([N+](=O)[O-])c2)cc(OC)c1OC,37*,1,-17,2,-14
S=C(Nc1ccc(Cl)cc1Cl)NC1CCN(Cc2ccccc2)CC1,75*,-2,-28,2,-26
O=C(O)c1cc(-c2ccccc2)nc2ccccc12,40*!,-7,-4,-1,0
Cc1nc2sccn2c(=O)c1CCN1CCC(=C(c2ccc(F)cc2)c2ccc(F)cc2)CC1,78*,-2,-37,-1,-30
Cc1cccc(Nc2nc3ccccc3n3c(N)nnc23)c1,/,/,/,0,1
CCCCn1c(N)c(N(CCC(C)C)C(=O)c2cccc(N3C(=O)c4ccccc4C3=O)c2)c(=O)[nH]c1=O,/,-1,-11,/,/
COc1cc(NC(=O)NCC2CCN(Cc3ccccc3Cl)CC2)cc(OC)c1OC,9,3,-15,1,-8
OCCNCc1c(OCc2ccc(Cl)cc2)ccc2ccccc12,1,-7,-25,-1,-4
Cc1cc(NC(=O)C(C)SCC(=O)Nc2ccc(Br)cc2Br)no1 (stereo not drawn),10,-2,-3,1,-9
CCN(CC)c1ccc2c(c1)oc(=O)c1c(Cl)cc(=O)oc12,51*,-5,-33,48*,-5
COc1ccc(/C=N/NC(=O)COc2cccc3ccccc23)c(C(=O)O)c1OC,-21,0,2,0,40*
Cc1ccccc1-c1noc(C23CC4CC(CC(C4)C2)C3)n1,75*,-1,-9,1,-26
SMILES,D2 antagonist,D2 ag-1,D2 PAM-1,D2 ag-2,D2 PAM-2
CN1CCN(CCOCCOc2ccc(Br)cc2Cl)CC1,31*,-4,-6,-2,-34
COc1ccc(-c2nc(SCC(=O)NCc3nc4ccccc4n3C)n3[nH]c(=O)cc3n2)cc1,/,/,/,0,-6
CN1CCN(C(c2cccc(Br)c2)c2sc3nc(-c4ccco4)nn3c2O)CC1 (stereo not drawn),/,/,/,0,-10
COc1ccc(-c2nc(SCC(=O)NCCc3ccc(OC)c(OC)c3)n[nH]2)cc1,/,/,/,1,5
CCn1cc(C(=O)NCCc2ccc(OC)c(OC)c2)c(=O)c2cc(S(=O)(=O)N3CCOCC3)ccc21,3,-1,5,-3,6
COc1cc(C(C(=O)NC2CCCC2)N(C(=O)c2snc(C(N)=O)c2N)C2CCCC2)cc(OC)c1OC (stereo not drawn),32*,6,5,-1,-1
CC(C)CC1C(=O)N(Cc2cn(CCC3OCCCO3)nn2)CCS(=O)(=O)N1Cc1ccc(-c2ccc(Cl)c(Cl)c2)cc1 (stereo not drawn),/,-4,-9,/,/
COc1ccc(NC(=O)Cc2c(C(=O)O)[nH]c3ccccc23)cc1OC,/,/,/,/,-1
O=c1[nH]c(CN2CCN(Cc3ccccc3)CC2)nc2scc(-c3ccccc3)c12,69*,-2,-6,0,-24
Fc1ccc(OCCOCCN2CCCC2)cc1,/,3,-5,/,/
Cc1ccc(NC(=O)C2CCN(c3nc4ccccc4[nH]3)CC2)cc1Cl,/,/,/,-1,-18
O=S(=O)(Cc1ccccc1)Nn1cnnc1,31*,-1,-4,0,7
O=c1onc(-c2ccc(Cl)cc2Cl)n1-c1cccnc1,5,60*,59*,0,12
CCN(CC)CCn1c(=N)n(CCOc2ccccc2Cl)c2ccccc21,/,/,/,0,16
N#Cc1c(N)sc(=S)c2c1CCN(Cc1ccccc1)C2,32*,/,/,1,10
COc1cc(C(=O)N2CCN(c3cccc(C(F)(F)F)c3)CC2)ccc1OCC(=O)N1CCOCC1,/,-2,-15,/,/
CCC(C(=O)OCC(=O)C1(O)CCC2C3CCC4=CC(=O)CCC4(C)C3C(O)CC21C)C(C)C (stereo not drawn),/,9,56*,/,/
COc1ccc(OC)c(-n2nnnc2SCC(=O)Nc2ccccc2OC)c1,31*,4,-1,8,14
O=C(NC1=C(Nc2ccc(Cl)cc2)C(=O)c2ccccc2C1=O)c1ccccc1,7,12,51*,-1,1
CCOc1ccc(-c2ccc(NS(=O)(=O)c3cc(C)c(C)cc3C)cc2)nn1,/,/,/,0,-8
COc1ccccc1C(=O)NCC(=O)N/N=C(\C)Cc1ccccc1,30*,-3,-8,0,-1
CCOc1ccc(C(=O)NCCC2=CCCCC2)cc1OCC,38*,2,-23,-1,-30
COC(=O)c1sc(=S)n(-c2ccccc2OC)c1N,0,-1,-2,0,31*
